Outcome data for twelve compounds are collected here from PubChem BioAssay AID687042 (Broad Institute, 2013).

Calls of active or inactive are those of the source.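 Rule for the calls: active = absorbance drop of 50% or more relative to neutral controls, with potency under twice the top valid dose; inactive = the rest, including effects in the opposite direction.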

The target in the assay is Protein disulfide-isomerase A6 (Homo sapiens) (UniProt Q15084). Kind of assay: ERp5 reductase inhibition, dose response, selectivity assay for PDI inhibitor project, biochemical, insulin aggregation, absorbance, dry powder, set 2 (AID 687042). Conditions: ERp5 insulin reduction aggregation, absorbance 650 nm; series mostly up to 35 µM.
Protein disulfide-isomerase A6 (Homo sapiens), sequence (Q15084 whole entry, looked up): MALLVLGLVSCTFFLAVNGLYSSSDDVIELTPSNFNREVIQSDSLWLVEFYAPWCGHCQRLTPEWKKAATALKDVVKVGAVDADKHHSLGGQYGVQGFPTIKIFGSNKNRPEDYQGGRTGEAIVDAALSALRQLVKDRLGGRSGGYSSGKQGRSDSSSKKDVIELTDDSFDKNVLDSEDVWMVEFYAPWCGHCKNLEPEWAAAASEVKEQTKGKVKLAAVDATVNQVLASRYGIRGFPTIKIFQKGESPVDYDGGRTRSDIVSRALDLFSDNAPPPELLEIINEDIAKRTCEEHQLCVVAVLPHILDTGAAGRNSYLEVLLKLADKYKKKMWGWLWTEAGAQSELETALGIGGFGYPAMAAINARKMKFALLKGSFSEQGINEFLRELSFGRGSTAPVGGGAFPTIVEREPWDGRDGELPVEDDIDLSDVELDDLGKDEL
Consider `CCOC(=O)C1(CCOc2ccccc2)CCN(Cc2ccc(O)cc2)CC1`, for which the result was inactive.
In the case of `CCOC(=O)C1(Cc2cccc(OC)c2)CCN(Cc2ccc(O)c(Cl)c2)CC1`, the call was inactive.
Turning to `CCOC(=O)C1(Cc2ccccc2)CCN(Cc2ccc(O)c(Cl)c2)CC1`, the compound was classed as inactive.
For `CCOC(=O)C1(CCOc2ccccc2)CCN(Cc2ccc(O)c(Cl)c2)CC1`, the compound was called inactive.
Turning to `C=CCOc1ccc(CN2CCC(CCOc3ccccc3)(C(=O)N3CCCC3)CC2)cc1Cl`, the call was inactive.
For `CCN(C)C(=O)C1(CCOc2ccccc2)CCN(Cc2ccc(O)c(Cl)c2)CC1` the value was “inactive”.
The entry for `CCOC(=O)C1(CCOc2ccccc2)CCN(Cc2ccc(OC)c(Cl)c2)CC1` is “inactive”; for `CC(C)OC(=O)C1(CCOc2ccccc2)CCN(Cc2ccc(O)c(Cl)c2)CC1` it is “inactive”.
For `C=CCOc1ccc(CN2CCC(CCOc3ccccc3)(C(=O)NCC)CC2)cc1Cl` the value was “inactive”; for `C=CCOc1ccc(CN2CCC(CCOc3ccccc3)(C(=O)N(C)CC)CC2)cc1Cl`, “inactive”.
With `CCOC(=O)c1c(CN2CCN(CCO)CC2)n(-c2ccccc2)c2cc(Br)c(O)cc12`, the outcome was inactive.
The entry for `O=C(N1CCCC1)C1(CCOc2ccccc2)CCN(Cc2ccc(O)c(Cl)c2)CC1` is “inactive”.
